The source of these data is PubChem BioAssay (EPA / NIEHS).

What is called AC50 is the concentration giving half of the maximal activity seen.

Test [1] in a line: ATG_NFI_CIS: Attagene CIS-FACTORIAL HepG2 Assay for human Nuclear Factor I (NFI) (AID 2282989). The settings on record: HepG2 cis-regulatory reporter, NFI response element transcription; actives raise or lower the signal. The method in brief:
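Reporter transcription driven by endogenous transcription factors in HepG2 cells; 24 h treatment. Quantitation by labelled RT-PCR fragments on capillary electrophoresis, gain- or loss-of-signal relative to DMSO.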

Test [2] concerns the target Myc proto-oncogene protein (Homo sapiens) (UniProt P01106). The test can be described thus: ATG_Myc_CIS: Attagene CIS-FACTORIAL HepG2 Assay for human Myelocytomatosis (Myc) Proto-Oncogene Transcription Factor (AID 2282990). To be noted: HepG2, Attagene cis-reporter transcription factor activity; actives raise or lower the signal. The method in brief: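 Transiently transfected HepG2 cells bearing cis-promoter reporter units for endogenous transcription factors; 24 h exposure. Reporter mRNA measured by RT-PCR, 6-FAM primer extension, HpaI cut and capillary electrophoresis; bidirectional fit relative to DMSO.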

Test [3] in a line: ATG_NF_kB_CIS: Attagene CIS-FACTORIAL HepG2 Assay for human Nuclear Factor Kappa B (NF-kB) (AID 2282991). To be noted: HepG2 Attagene cis-factorial NF-kB reporter mRNA; actives raise or lower the signal. The essentials: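 HepG2 cells transiently transfected with multiplexed cis-element reporter units measuring endogenous transcription factor activity; reporter mRNA read 24 h after dosing by RT-PCR, fluorescent labelling, HpaI digestion and capillary electrophoresis. Bidirectional fit against DMSO baseline.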

Test [4] is described as follows: ATG_NRF2_ARE_CIS: Attagene CIS-FACTORIAL HepG2 Assay for human Nuclear Factor Erythroid 2 Related Factor 2 (NFR2) response to Antioxidant Response Elements (ARE) (AID 2282992).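 On AC50: reporter mRNA level measured by RT-PCR and capillary electrophoresis fluorescence.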 The settings on record: HepG2 Attagene ARE/NRF2 reporter, transcription factor activity; actives raise or lower the signal. The method in brief: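 Transient MRTU transfection of HepG2; 24 h compound exposure; TriZol RNA, RT with oligo(dT), PCR, 6-FAM primer extension, HpaI cut, CE. Bidirectional fit vs DMSO.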

Test [5] has as its target Cellular tumor antigen p53 (Homo sapiens) (UniProt P04637). Nature of the test: ATG_p53_CIS: Attagene CIS-FACTORIAL HepG2 Assay for human p53 Transcription Factor (AID 2282994). The settings on record: HepG2 p53 cis-element reporter, Attagene mRNA; actives raise or lower the signal. The method in brief: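 HepG2, transient MRTU transfection (cis promoter elements, endogenous TFs); 24 h dosing; RNA isolation, RT-PCR, 6-FAM primer extension, HpaI digest, CE fluorescence; bidirectional fit vs DMSO.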

Test [6] in a line: BSK_3C_TissueFactor: BioMAP Diversity Plus: 3C Assay for Tissue Factor Biomarker Activity (AID 2282997). The settings on record: BioMAP 3C HUVEC, tissue factor biomarker readout; actives raise or lower the signal. The method in brief: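 Values derive from bidirectional curve fitting against DMSO of Tissue Factor ELISA signals, taken 24 h after dosing primary human umbilical vein endothelial cells.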

A short description of test [7]: BSK_3C_uPAR: BioMAP Diversity Plus: 3C Assay for Urokinase-type plasminogen activator receptor (uPAR) Biomarker Activity (AID 2282998). The settings on record: BioMAP 3C HUVEC, uPAR biomarker ELISA; actives raise or lower the signal. The method in brief: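 Readout: ELISA for surface uPAR. System: human umbilical vein endothelial primary cells, 24 h after chemical exposure. Analysis: bidirectional fit, DMSO baseline.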
In general terms: In an ELISA, binding on a coated surface is turned into a signal by an enzyme label.

Test [8] is described as follows: BSK_4H_Eotaxin3: BioMAP Diversity Plus: 4H Assay for Eotaxin 3 Biomarker Activity (AID 2283000).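 On outcome: CCL26 protein level quantified by ELISA in parallel with SRB cytotoxicity check.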 To be noted: primary human endothelial cells (HUVEC); actives raise or lower the signal. The essentials:
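Endothelial primary cells (human umbilical vein) exposed to compound for 24 h. ELISA detection of Eotaxin-3.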

The target in test [9] is human Peroxisome Proliferator-activated Receptor delta (PPARd), PPARD (gene 5467) (UniProt Q03181). The test can be described thus: ATG_PPARd_TRANS: Attagene TRANS-FACTORIAL HepG2 Assay for human Peroxisome Proliferator-activated Receptor delta (PPARd) (AID 2283002; active means hit-call score of the fitted dose curve at least 0.9, where 1 is the maximum). The essentials: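 HepG2 cells transiently transfected with GAL4-UAS multiplexed reporter units driven by exogenous chimeric NR-GAL4 proteins; 24 h compound exposure. Reporter mRNA measured by RT-PCR, 6-FAM primer extension, HpaI digestion and capillary electrophoresis; gain of signal fitted relative to DMSO.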

Read-out in test [10]: Intercellular Adhesion Molecule 1 (ICAM1), ICAM1 (gene 3383)
Nature of the test: BSK_3C_ICAM1: BioMAP Diversity Plus: 3C Assay for Intercellular Adhesion Molecule 1 (ICAM1) Biomarker Activity (AID 2283003). To be noted: primary human endothelial cells (HUVEC); actives raise or lower the signal. The essentials:
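Primary human umbilical vein endothelial cells in the BioMAP 3C system were exposed to chemicals for 24 h, then ICAM-1 was quantified by ELISA. Activity was fitted bidirectionally against the DMSO negative control baseline.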

Test [11] is described as follows: BSK_3C_Proliferation: Cell Proliferation Assessment in the BioMAP Diversity Plus: 3C Assay (AID 2283006).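 On AC50: potency may reflect either rise or fall in cell number versus DMSO.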 The settings on record: primary human endothelial cells (HUVEC). The essentials:
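Human umbilical vein endothelial cells were grown sub-confluent and exposed to chemical for 48 h, then fixed with 10% TCA and stained with 0.1% sulforhodamine B; absorbance at 560 nm gave relative cell number, fitted bidirectionally against DMSO baseline.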

In test [12] the target is Peroxisome proliferator-activated receptor gamma (Homo sapiens) (UniProt P37231). Nature of the test: ATG_PPARg_TRANS: Attagene TRANS-FACTORIAL HepG2 Assay for human Peroxisome Proliferator-activated Receptor-gamma (PPARg) (AID 2283007; active means hit-call score of the fitted dose curve at least 0.9, where 1 is the maximum). The essentials: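 HepG2 cells transiently transfected with multiplexed GAL4-UAS reporter units and exogenous chimeric NR-Gal4 proteins; reporter mRNA quantified after 24 h compound exposure by RT-PCR, fluorescent labelling, HpaI digestion and capillary electrophoresis; gain-of-signal fitted versus DMSO baseline.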

The target of test [13] is Nuclear receptor subfamily 1 group I member 2 (Homo sapiens) (UniProt O75469). The test can be described thus: ATG_PXR_TRANS: Attagene TRANS-FACTORIAL HepG2 Assay for human Pregnane X Receptor (PXR) (AID 2283008; active means hit-call score of the fitted dose curve at least 0.9, where 1 is the maximum). The method in brief:
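Read-out is fluorescence of labelled reporter cDNA fragments separated by capillary electrophoresis after RT-PCR and HpaI digestion. Source: HepG2 cells carrying PXR-GAL4/UAS reporter constructs, treated 24 h; activity fitted upward relative to DMSO.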

Test [14] can be described thus: ATG_Oct_MLP_CIS: Attagene CIS-FACTORIAL HepG2 Assay for human Octamer-Binding Transcription Factor (Oct) (AID 2282993). To be noted: HepG2 Attagene cis-factorial Oct reporter, mRNA; actives raise or lower the signal. The method in brief: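 Transfected HepG2 cells, 24 h treatment. Reporter mRNA quantified by RT-PCR–capillary electrophoresis; bidirectional fitting against DMSO.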

Test [15] in a line: BSK_3C_VCAM1: BioMAP Diversity Plus: 3C Assay for Vascular cell adhesion molecule 1 (VCAM1) Biomarker Activity (AID 2282999). To be noted: BioMAP 3C HUVEC, VCAM1 ELISA, cytokine-stimulated; actives raise or lower the signal. The essentials:
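Human umbilical vein endothelial cells (3C system), biomarker read by ELISA 24 h after dosing; bidirectional fit against DMSO baseline. Cytotoxicity tracked by SRB total-protein staining in parallel cultures at biomarker time.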

Test [16] addresses human Peroxisome Proliferator-activated Receptor alpha (PPARa), PPARA (gene 5465) (UniProt Q07869). Nature of the test: ATG_PPARa_TRANS: Attagene TRANS-FACTORIAL HepG2 Assay for human Peroxisome Proliferator-activated Receptor alpha (PPARa) (AID 2283001; active means hit-call score of the fitted dose curve at least 0.9, where 1 is the maximum). The method in brief: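 Measures transcriptional activity of an exogenous chimeric PPARa-Gal4 protein in transiently transfected HepG2 cells after 24 h dosing. Reporter mRNA quantified via RT-PCR and capillary electrophoresis; DMSO served as negative control.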

Test [17] deals with human Retinoic Acid Receptor beta (RARb), RARB (gene 5915) (UniProt P10826). The test can be described thus: ATG_RARb_TRANS: Attagene TRANS-FACTORIAL HepG2 Assay for human Retinoic Acid Receptor beta (AID 2283004; active means hit-call score of the fitted dose curve at least 0.9, where 1 is the maximum). The essentials: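 HepG2, transient MRTU transfection, NR–Gal4 chimera, 24 h treatment; RT-PCR plus CE fluorescence detection of reporter mRNA; gain of signal vs DMSO.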

The target of test [18] is human Retinoic Acid Receptor gamma (RARg), RARG (gene 5916) (UniProt P13631). Nature of the test: ATG_RARg_TRANS: Attagene TRANS-FACTORIAL HepG2 Assay for human Retinoic Acid Receptor gamma (RARg) (AID 2283009; active means hit-call score of the fitted dose curve at least 0.9, where 1 is the maximum). The method in brief: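 HepG2 cells transiently transfected with multiplexed reporter units expressing chimeric RARg-GAL4 and GAL4-UAS-driven reporters; 24 h compound exposure. Reporter mRNA quantified by RT-PCR with fluorescent labelling and capillary electrophoresis; gain-of-signal fitted relative to DMSO baseline.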

The target in test [19] is Retinoic acid receptor alpha (Homo sapiens) (UniProt P10276). Nature of the test: ATG_RARa_TRANS: Attagene TRANS-FACTORIAL HepG2 Assay for human Retinoic Acid Receptor alpha (RARa) (AID 2283005; active means hit-call score of the fitted dose curve at least 0.9, where 1 is the maximum). The essentials:
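HepG2 transiently transfected with multiplex GAL4-UAS reporter units including a human RARa–GAL4 chimera; 24 h compound exposure. Reporter mRNA quantified by RT-PCR, 6-FAM labeling and capillary electrophoresis; gain of signal versus DMSO.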

Structures are written as SMILES. Where “and” joins values, the source holds several entries; their conditions need not be identical. Identical values can stand only once. Results filed as inconclusive are left out. Calls of active or inactive are those of the source. How the source made its calls, unless noted: active means hit-call score of the fitted dose curve at least 0.9, where 1 is the maximum; inactive means score below 0.9.

Sequence of human Retinoic Acid Receptor beta (RARb), RARB (gene 5915) (P10826 whole entry, looked up, the tested form may be a part): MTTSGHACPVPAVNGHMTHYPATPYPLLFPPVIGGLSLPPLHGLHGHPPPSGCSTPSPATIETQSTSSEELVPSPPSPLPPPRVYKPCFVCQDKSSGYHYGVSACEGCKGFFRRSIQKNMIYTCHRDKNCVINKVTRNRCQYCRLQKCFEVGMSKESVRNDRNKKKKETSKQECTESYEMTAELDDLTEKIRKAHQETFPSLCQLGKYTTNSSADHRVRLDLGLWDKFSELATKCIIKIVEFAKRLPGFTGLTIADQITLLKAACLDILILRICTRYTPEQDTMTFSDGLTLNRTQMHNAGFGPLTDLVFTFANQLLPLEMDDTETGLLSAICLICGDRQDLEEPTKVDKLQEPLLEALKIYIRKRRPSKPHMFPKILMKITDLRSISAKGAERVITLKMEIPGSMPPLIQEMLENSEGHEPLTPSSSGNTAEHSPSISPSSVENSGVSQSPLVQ
Sequence of Myc proto-oncogene protein (Homo sapiens) (P01106 whole entry, looked up): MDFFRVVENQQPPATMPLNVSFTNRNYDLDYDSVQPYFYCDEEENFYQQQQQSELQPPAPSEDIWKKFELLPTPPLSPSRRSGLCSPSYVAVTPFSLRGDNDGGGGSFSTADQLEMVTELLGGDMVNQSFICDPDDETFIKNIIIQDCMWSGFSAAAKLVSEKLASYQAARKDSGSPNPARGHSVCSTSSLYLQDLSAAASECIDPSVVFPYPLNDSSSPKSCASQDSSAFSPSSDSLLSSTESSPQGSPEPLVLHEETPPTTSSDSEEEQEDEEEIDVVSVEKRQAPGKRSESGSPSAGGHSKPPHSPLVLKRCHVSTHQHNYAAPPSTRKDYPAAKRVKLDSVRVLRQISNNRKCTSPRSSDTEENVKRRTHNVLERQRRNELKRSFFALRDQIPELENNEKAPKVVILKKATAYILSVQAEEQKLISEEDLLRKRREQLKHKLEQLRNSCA
Sequence of Retinoic acid receptor alpha (Homo sapiens) (P10276 whole entry, looked up, the tested form may be a part): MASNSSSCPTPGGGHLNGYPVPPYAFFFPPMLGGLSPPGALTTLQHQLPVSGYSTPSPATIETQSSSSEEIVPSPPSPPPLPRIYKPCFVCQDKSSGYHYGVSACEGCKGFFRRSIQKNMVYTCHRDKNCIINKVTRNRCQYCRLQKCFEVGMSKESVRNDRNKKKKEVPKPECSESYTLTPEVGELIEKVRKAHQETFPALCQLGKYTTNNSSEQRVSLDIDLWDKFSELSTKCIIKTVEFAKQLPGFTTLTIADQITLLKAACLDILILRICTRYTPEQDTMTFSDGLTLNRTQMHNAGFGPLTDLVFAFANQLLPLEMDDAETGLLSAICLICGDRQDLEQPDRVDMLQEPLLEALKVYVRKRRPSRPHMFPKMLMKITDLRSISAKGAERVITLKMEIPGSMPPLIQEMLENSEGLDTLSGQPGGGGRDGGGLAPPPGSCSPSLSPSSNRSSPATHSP
Sequence of human Peroxisome Proliferator-activated Receptor delta (PPARd), PPARD (gene 5467) (Q03181 whole entry, looked up, the tested form may be a part): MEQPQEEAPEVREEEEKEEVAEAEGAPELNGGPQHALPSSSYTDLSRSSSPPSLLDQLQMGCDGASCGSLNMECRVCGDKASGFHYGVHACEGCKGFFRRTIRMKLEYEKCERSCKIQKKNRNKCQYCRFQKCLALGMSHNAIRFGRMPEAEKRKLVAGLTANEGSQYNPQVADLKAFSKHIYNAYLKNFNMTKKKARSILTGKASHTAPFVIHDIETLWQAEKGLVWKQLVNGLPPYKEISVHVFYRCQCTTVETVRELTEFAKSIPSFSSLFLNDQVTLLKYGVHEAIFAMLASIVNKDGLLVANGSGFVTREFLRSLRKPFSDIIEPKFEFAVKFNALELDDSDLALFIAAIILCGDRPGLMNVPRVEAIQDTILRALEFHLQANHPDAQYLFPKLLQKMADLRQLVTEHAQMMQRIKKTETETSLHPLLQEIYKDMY
Sequence of Cellular tumor antigen p53 (Homo sapiens) (P04637 whole entry, looked up): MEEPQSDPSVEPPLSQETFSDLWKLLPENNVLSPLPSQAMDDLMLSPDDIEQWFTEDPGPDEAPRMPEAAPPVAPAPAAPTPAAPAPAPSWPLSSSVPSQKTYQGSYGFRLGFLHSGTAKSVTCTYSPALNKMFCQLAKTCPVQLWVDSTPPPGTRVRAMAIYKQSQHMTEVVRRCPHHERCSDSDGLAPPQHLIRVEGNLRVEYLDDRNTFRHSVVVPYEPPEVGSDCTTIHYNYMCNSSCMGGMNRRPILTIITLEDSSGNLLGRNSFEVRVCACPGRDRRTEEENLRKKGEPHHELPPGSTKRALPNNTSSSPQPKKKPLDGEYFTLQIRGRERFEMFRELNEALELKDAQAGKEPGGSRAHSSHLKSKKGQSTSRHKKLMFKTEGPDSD
Sequence of Nuclear receptor subfamily 1 group I member 2 (Homo sapiens) (O75469 whole entry, looked up, the tested form may be a part): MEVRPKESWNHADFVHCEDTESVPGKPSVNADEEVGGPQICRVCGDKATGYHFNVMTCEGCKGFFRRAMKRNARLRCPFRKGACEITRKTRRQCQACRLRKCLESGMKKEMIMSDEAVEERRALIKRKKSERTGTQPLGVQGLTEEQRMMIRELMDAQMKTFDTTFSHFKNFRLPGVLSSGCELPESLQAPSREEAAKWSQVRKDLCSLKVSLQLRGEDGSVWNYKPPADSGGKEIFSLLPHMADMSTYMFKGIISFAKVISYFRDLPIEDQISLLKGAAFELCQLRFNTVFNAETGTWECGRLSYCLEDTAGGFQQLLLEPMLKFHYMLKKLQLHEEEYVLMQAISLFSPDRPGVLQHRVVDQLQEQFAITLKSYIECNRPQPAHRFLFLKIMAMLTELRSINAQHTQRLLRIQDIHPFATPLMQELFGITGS
Sequence of Peroxisome proliferator-activated receptor gamma (Homo sapiens) (P37231 whole entry, looked up, the tested form may be a part): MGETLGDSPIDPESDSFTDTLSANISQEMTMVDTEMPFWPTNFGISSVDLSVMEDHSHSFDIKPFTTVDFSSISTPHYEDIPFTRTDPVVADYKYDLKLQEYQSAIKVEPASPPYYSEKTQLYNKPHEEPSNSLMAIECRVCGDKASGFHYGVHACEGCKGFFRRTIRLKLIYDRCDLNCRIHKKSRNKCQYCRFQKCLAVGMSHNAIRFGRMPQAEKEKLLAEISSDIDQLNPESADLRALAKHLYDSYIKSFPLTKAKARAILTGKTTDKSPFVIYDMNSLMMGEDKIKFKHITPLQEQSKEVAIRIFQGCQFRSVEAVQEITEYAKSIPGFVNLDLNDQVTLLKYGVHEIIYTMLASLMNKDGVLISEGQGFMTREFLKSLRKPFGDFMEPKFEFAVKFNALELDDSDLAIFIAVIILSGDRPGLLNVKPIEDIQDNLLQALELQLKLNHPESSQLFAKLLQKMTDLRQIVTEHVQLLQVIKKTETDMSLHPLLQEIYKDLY
Sequence of human Peroxisome Proliferator-activated Receptor alpha (PPARa), PPARA (gene 5465) (Q07869 whole entry, looked up, the tested form may be a part): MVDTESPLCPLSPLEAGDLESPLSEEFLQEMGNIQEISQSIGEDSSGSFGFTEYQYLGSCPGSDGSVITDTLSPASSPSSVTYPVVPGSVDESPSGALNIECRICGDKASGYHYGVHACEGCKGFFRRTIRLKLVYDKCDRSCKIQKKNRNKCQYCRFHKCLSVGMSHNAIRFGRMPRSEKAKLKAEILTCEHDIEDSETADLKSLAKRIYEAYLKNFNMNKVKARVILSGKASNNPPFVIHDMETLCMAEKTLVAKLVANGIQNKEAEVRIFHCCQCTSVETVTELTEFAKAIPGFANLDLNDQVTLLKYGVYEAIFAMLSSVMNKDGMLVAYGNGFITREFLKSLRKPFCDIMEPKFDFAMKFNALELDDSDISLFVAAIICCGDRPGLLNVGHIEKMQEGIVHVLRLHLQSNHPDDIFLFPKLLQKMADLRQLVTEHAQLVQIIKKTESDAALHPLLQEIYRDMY
Sequence of human Retinoic Acid Receptor gamma (RARg), RARG (gene 5916) (P13631 whole entry, looked up, the tested form may be a part): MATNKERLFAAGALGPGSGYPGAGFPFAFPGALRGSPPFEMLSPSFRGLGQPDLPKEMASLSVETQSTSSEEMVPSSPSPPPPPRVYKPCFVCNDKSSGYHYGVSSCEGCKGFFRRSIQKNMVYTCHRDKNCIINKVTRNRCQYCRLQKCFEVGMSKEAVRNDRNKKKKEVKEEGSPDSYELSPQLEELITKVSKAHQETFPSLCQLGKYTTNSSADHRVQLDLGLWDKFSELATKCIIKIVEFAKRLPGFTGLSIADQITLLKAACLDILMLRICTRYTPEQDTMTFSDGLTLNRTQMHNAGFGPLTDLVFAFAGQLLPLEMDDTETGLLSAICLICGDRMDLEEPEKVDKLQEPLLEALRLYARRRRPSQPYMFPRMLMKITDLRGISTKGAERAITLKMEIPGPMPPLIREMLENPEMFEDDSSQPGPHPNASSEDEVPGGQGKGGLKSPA

For the molecule `Nc1ccc([N+](=O)[O-])cc1O`, the result in [1], in [2], in test [3], in [5], in test [7] and in [8] was inactive. For the same molecule, the molecule was classed as inactive in test [9], in [10], in test [11], in test [12] and in test [13]. In addition, the figures for the AC50 in [4] and in test [6] were 16.1 µM (active) and 20 µM (active), respectively.

On to `FC(F)(I)C(F)(F)C(F)(F)C(F)(F)I`, for which the result in test [1], in [2], in [3], in [14], in test [16] and in [17] was inactive. Besides, in [13], the outcome was inactive. Besides, the AC50 in test [4] was 33.4 µM (active); in test [6], 44.1 µM (active) and 42 µM (active) and 56.5 µM (active); in [7], 51.2 µM (active) and 53.9 µM (active) and 47.1 µM (active); in [15], 49.9 µM (active) and 48.3 µM (active) and 57.1 µM (active); in [8], 52.2 µM (active) and 47.2 µM (active) and 45.6 µM (active); in [10], 39.6 µM (active) and 45.6 µM (active) and 52.7 µM (active). The AC50 is 49.8 µM (active) and 52.8 µM (active) and 49.4 µM (active) in [11]; 48.6 µM (active) in [12].

On to `COC(=O)CCC(F)(F)C(F)(F)C(F)(F)C(F)(F)F`, for which the molecule was classed as inactive in [2], in [3], in [4], in [14], in test [5] and in test [6]. In addition, the result in [7], in test [15], in test [8], in [9], in test [10] and in test [17] was inactive. In addition, the outcome in [11], in test [13] and in [18] was inactive.

Regarding `O[Si](c1ccccc1)(c1ccccc1)c1ccccc1`, the AC50 in test [1] is 100 µM (active); in test [4] it was 31.1 µM (active); in test [7], 32.9 µM (active); in [8], 30.1 µM (active); in test [11], 24.4 µM (active); in [12] it was 44.4 µM (active). Also, the AC50 in [13] was 0.68 µM (active). Further, the outcome in [2], in test [3], in test [5], in test [6], in test [16] and in [9] was inactive. Besides, the outcome in [10] and in test [19] was inactive.

Regarding `OCC(F)(F)C(F)(F)C(F)(F)F`, the molecule was classed as inactive in test [2], in test [3], in test [4], in [14], in [5] and in test [6]. Also, the outcome in test [7], in test [15], in test [8], in test [16], in test [9] and in [10] was inactive. The molecule was called inactive in test [17], in test [19], in test [11], in test [12], in [13] and in test [18].

With `Nc1ccc(Oc2cccc(Oc3ccc(N)cc3)c2)cc1`, the concentration at half-maximal activity (AC50) in [1] was 166 µM (active); in [4], 26.5 µM (active); in [14] it was 24.9 µM (active); in test [12], 5.29 µM (active); in test [13], 22.1 µM (active). Moreover, the call in test [2] and in test [3] was inactive.

Consider `FC(F)(F)C(F)(F)C(F)(F)CI`, for which the molecule was called inactive in test [2], in [3], in test [4], in test [14], in test [6] and in [7]. In addition, the result in test [8], in test [10], in test [17], in test [19], in test [11] and in test [13] was inactive.

As to `OCC(F)(F)C(F)(F)C(F)(F)C(F)F`, the molecule was called inactive in test [2], in [3], in [4], in test [14], in [5] and in test [6]. For the same molecule, the result in test [7], in test [8], in test [16], in test [9], in [10] and in test [11] was inactive. The molecule was called inactive in test [12], in test [13] and in test [18].

Consider `OCCCC(F)(F)C(F)(F)C(F)(F)F`, for which the molecule was called inactive in test [1], in test [2], in test [3], in test [4], in test [6] and in test [7]. For the same molecule, the result in [15], in test [8], in [9], in test [10], in test [11] and in test [12] was inactive. Also, the result in test [13] and in test [18] was inactive.
